Assay results from PubChem BioAssay (Tox21).
Inconclusive results are not listed. Values without a mark were called inactive. Active and inactive are the calls of the source. The call rests on the fitted dose curve; in most records, active means well fitted inhibition curve with a large enough effect in the repeat runs; inconclusive means weak or mixed curves, or effect the other way; inactive means no such curve, though single readings can be large or run the other way.

Each molecule was assayed against Nuclear receptor ROR-gamma (Homo sapiens) (UniProt P51449) (assay: qHTS assay to identify small molecule antagonists of the retinoid-related orphan receptor gamma (ROR-gamma) signaling pathway (AID 1159521; further: top concentration of the series differs between compounds; nearly all actives have a fitted effect of over 50% in size)). Conditions: Tet-on RORgamma CHO cells, RORE-luciferase, 16 h; series mostly up to 92.4 µM.
Text: U.S. Tox21 Program National Center for Advancing Translational Sciences [NCATS] NIH Chemical Genomics Center [NCGC] U.S. Environmental Protection Agency [EPA] National Institutes of Environmental Health Sciences [NIEHS] National Toxicology Program [NTP] U.S. Food and Drug Administration [FDA] Tox21 Assay Overview: Nuclear steroid hormone receptors are involved in many biological processes including inflammatory responses, cell proliferation, and apoptosis. Environmental factors or compounds disrupting these nuclear receptor pathways and gene expression may promote susceptibility to immunotoxicants and autoimmune diseases. One important group of these expression factors are the retinoid-related orphan receptors. To assess compounds that may interfere with the retinoid-related orphan receptor gamma (ROR-gamma) transcription factor, a cell-based luciferase assay was used. The CHO cell-based assay utilizes a TET-inducible ROR expression factor and ROR response element-LUC reporter gene. Reporter gene activity was induced using Doxycycline Hyclate and measured after 16 hr incubation. Tet-on ROR gamma CHO cells were used to screen against the Tox21 10K compound library for ROR gamma antagonists by quantification of decreased reporter gene activity in terms of decreased luminescence.
Tox21 Assay Protocol Summary: Tet-on ROR gamma CHO cells were dispensed at 1,000 cells in 4 uL of culture medium per well into white wall/solid bottom 1536-well plates using a Multidrop Combi (Thermo Scientific, Waltham, MA) dispenser. Following incubation at 37 C and 5% CO2 for 4 hr, 23 nL of compounds dissolved in DMSO, positive controls or DMSO only were transferred by a Pintool station (Kalypsys, San Diego, CA) and after 2 hr incubation at 37 C, one ul of 1 uM (final concentration) of Doxycycline Hyclate was added to all the wells by using a Flying Reagent Dispenser (FRD) (Aurora Discovery, San Diego, CA). After 16 hr incubation at 37 C and 5% CO2, 5 uL of ONE-Glo reagent (Promega Corporation, Madison, WI) was added to each assay plate using FRD. After 30 min incubation at room temperature, luminescence was quantified on a ViewLux plate reader (Perkin Elmer, Waltham, MA).
On the % scale 0 is the no-effect control and ±100 the full control effect.

SMILES	outcome	activity change, negative = inhibition
CC(C)COC(=O)/C=C/c1ccccc1	inactive	–
COc1ccc(OC)c(NC(=O)CC(C)=O)c1	inactive	–
CO[Si](CCCS)(OC)OC	inactive	–
CCN1CN(CC)CN(CC)C1	inactive	–
BrC/C=C/CBr	–	-16.8% [at 19 µM]
CC(C)CCC(=O)CCC(C)C	inactive	–
CC(C)=CC(C)(C)C	inactive	–
OC[C@@H](O)[C@H](O)[C@@H](O)[C@@H](O)CO	inactive	–
NS(=O)(=O)c1ccccc1OC(F)(F)F	inactive	–
NS(=O)(=O)c1cc2c(cc1Cl)NC(CC1CCCC1)NS2(=O)=O (stereo not given)	inactive	–
CCCCOC(=O)[C@@H](C)Oc1ccc(Oc2ccc(C(F)(F)F)cn2)cc1	inactive	–
C=CCOc1cc(Cl)ccc1C(=O)NCCN(CC)CC	inactive	–
COCCOCCOCCOC	inactive	–
CCCCCCCCCCC	inactive	–
CCNC(=O)NCCCOc1cccc(CN2CCCCC2)c1	inactive	–
CCCCCCCCC(=O)OCC	inactive	–
CCCCCCCCCCCCOC(C)=O	inactive	–
CC(C)C(=O)c1ccccc1	inactive	–
N#CCCOCCOCCC#N	inactive	–
Cc1ccc2c(c1)c1c3n2CCNC3CCC1 (stereo not given)	inactive	–

SMILES	outcome	activity change, negative = inhibition
CCOC(=O)CCCCCCCCC(=O)OCC	inactive	–
CC(C)C(=O)Nc1cccc(C(F)(F)F)c1	inactive	–
CCCCC/C=C/CC(=O)OC	inactive	–
OCCCCCCCl	inactive	–
CCCCC(CC)CNC(=O)CC(C)OC(=O)CCC(=O)O (stereo not given)	inactive	–
C=C(C)[C@@H]1CC[C@@H](C)C[C@@H]1O	inactive	–
O=C1CC[C@H](C(=O)N2CCCCC2)N1	inactive	–
CCNC(=O)/C=C/c1cccc(Br)c1	inactive	–
COc1ccc(NS(=O)(=O)c2ccc(N)cc2)nn1	inactive	–
C=C(C)C(=O)OC1CC(C)CC(C)(C)C1 (stereo not given)	inactive	–
O=C(/C=C/c1ccccc1)NCCO	inactive	–
CCCCCC1CCCC(=O)O1 (stereo not given)	inactive	–
CCCCC(CC)C(=O)OC(C)C (stereo not given)	inactive	–
O=S1(=O)CCCC1	inactive	–
CCCCC(=O)N(C)C	inactive	–
CC(C)SCc1ccco1	inactive	–
O=C(c1ccc2c(c1)C(=O)OC2=O)c1ccc2c(c1)C(=O)OC2=O	inactive	–
CNC(=O)NC	inactive	–
CCCOCCOCCOCCO	inactive	–
CC(=O)c1ccc2c(c1)CCCC2	inactive	–
